The record followed here is PubChem BioAssay (NCI).

About 83,000 compounds went through this panel and 20% of them were active in at least one assay; those are over-represented in the sample as a whole.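 Cells were grown in 96-well plates and exposed to the test compound at a single concentration for 48 hours; results are reported as percent growth, with values below 10 considered active.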 Calls of active or inactive are those of the source.

The test has as its system HL-60(TB) leukemia. Description: NCI-60 one-dose screen, 48 h (100 = growth as untreated, 0 = no growth, -100 = all killed). As to conditions: 10 µM unless noted.
Take `NC(=Nc1ccccc1)SCCCCSC(N)=Nc1ccccc1`: the growth is 79.5% (inactive).

Take `COc1cc2c3c(n(C4CCNCC4)c(=O)c2cc1OC)-c1cc2c(cc1C3=O)OCO2`: the growth is -50.3% (active). In the case of `O=C(Nc1ccc(Nc2ccncc2)cc1)c1ccc(Nc2ccnc3ccc([N+](=O)[O-])cc23)cc1` it was 79.9% (inactive).
